Results from PubChem BioAssay AID1159580 (chemical genetic matrix, 2015).
Several values for one entry are separate records, joined by “and”; a condition that tells them apart may be missing. Identical values can stand only once. Out of some 5,500 compounds screened, about 2,000 (36%) were called active. Roughly 18% stayed inconclusive and do not appear here. Rule as the data show it: active = normalized growth mostly below about 0.91 (no sharp cut-off); inconclusive = no clear call, values can overlap the other calls; inactive = mostly above about 0.92. Some of the results follow.

Assay: chemical genetic growth profiling, strain panel (AID 1159580);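 also: tested at 20 µM; growth read once vehicle control cultures reached saturation at 30 °C; 1 = growth at the plate median or of vehicle wells; lower values mean less growth of the strain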
Details: growth OD
[1] = S. cerevisiae deletion strains, locus YAL013W, strain DEP1, stronger effect = lower value
[2] = S. cerevisiae deletion strains, locus YAR019C, strain CDC15, stronger effect = lower value
[3] = S. cerevisiae deletion strains, locus YBL105C, strain PKC1, stronger effect = lower value
[4] = S. cerevisiae deletion strains, locus YBR135W, strain CKS1, stronger effect = lower value
[5] = S. cerevisiae deletion strains, locus YBR136W, strain MEC1, stronger effect = lower value
[6] = S. cerevisiae deletion strains, locus YBR160W, strain CDC28, stronger effect = lower value
[7] = S. cerevisiae deletion strains, locus YBR229C, strain ROT2, stronger effect = lower value
[8] = S. cerevisiae deletion strains, locus YDL017W, strain CDC7, stronger effect = lower value
[9] = S. cerevisiae deletion strains, locus YDL028C, strain MPS1, stronger effect = lower value
[10] = S. cerevisiae deletion strains, locus YDL101C, strain DUN1, stronger effect = lower value
[11] = S. cerevisiae deletion strains, locus YDL108W, strain KIN28, stronger effect = lower value
[12] = S. cerevisiae deletion strains, locus YDL132W, strain cdc53, stronger effect = lower value
[13] = S. cerevisiae deletion strains, locus YDL134C, strain PPH21, stronger effect = lower value
[14] = S. cerevisiae deletion strains, locus YDL214C, strain PRR2, stronger effect = lower value
[15] = S. cerevisiae deletion strains, locus YDR052C, strain DBF4, stronger effect = lower value
[16] = S. cerevisiae deletion strains, locus YDR054C, strain cdc34, stronger effect = lower value
[17] = S. cerevisiae deletion strains, locus YDR150W, strain NUM1, stronger effect = lower value
[18] = S. cerevisiae deletion strains, locus YDR226W, strain ADK1, stronger effect = lower value
[19] = S. cerevisiae deletion strains, locus YDR477W, strain SNF1, stronger effect = lower value
[20] = S. cerevisiae deletion strains, locus YEL061C, strain CIN8, stronger effect = lower value
[21] = S. cerevisiae deletion strains, locus YER123W, strain YCK3, stronger effect = lower value
[22] = S. cerevisiae deletion strains, locus YER133W, strain GLC7, stronger effect = lower value
[23] = S. cerevisiae deletion strains, locus YFL009W, strain cdc4, stronger effect = lower value
[24] = S. cerevisiae deletion strains, locus YFL029C, strain CAK1, stronger effect = lower value
[25] = S. cerevisiae deletion strains, locus YFR003C, strain YPI1, stronger effect = lower value
[26] = S. cerevisiae deletion strains, locus YFR019W, strain FAB1, stronger effect = lower value
[27] = S. cerevisiae deletion strains, locus YFR028C, strain CDC14, stronger effect = lower value
[28] = S. cerevisiae deletion strains, locus YGR040W, strain KSS1, stronger effect = lower value
[29] = S. cerevisiae deletion strains, locus YGR052W, strain FMP48, stronger effect = lower value
[30] = S. cerevisiae deletion strains, locus YGR078C, strain PAC10, stronger effect = lower value
[31] = S. cerevisiae deletion strains, locus YGR092W, strain DBF2, stronger effect = lower value
[32] = S. cerevisiae deletion strains, locus YGR229C, strain SMI1, stronger effect = lower value
[33] = S. cerevisiae deletion strains, locus YHR030C, strain SLT2, stronger effect = lower value
[34] = S. cerevisiae deletion strains, locus YHR079C, strain IRE1, stronger effect = lower value
[35] = S. cerevisiae deletion strains, locus YHR082C, strain KSP1, stronger effect = lower value
[36] = S. cerevisiae deletion strains, locus YHR087W, strain rtc3, stronger effect = lower value
[37] = S. cerevisiae deletion strains, locus YHR205W, strain SCH9, stronger effect = lower value
[38] = S. cerevisiae deletion strains, locus YIL147C, strain SLN1, stronger effect = lower value
[39] = S. cerevisiae deletion strains, locus YJL095W, strain BCK1, stronger effect = lower value
[40] = S. cerevisiae deletion strains, locus YJL128C, strain PBS2, stronger effect = lower value
[41] = S. cerevisiae deletion strains, locus YJL157C, strain FAR1, stronger effect = lower value
[42] = S. cerevisiae deletion strains, locus YJR016C, strain ILV3, stronger effect = lower value
[43] = S. cerevisiae deletion strains, locus YJR043C, strain POL32, stronger effect = lower value
[44] = S. cerevisiae deletion strains, locus YJR066W, strain TOR1 (second series), stronger effect = lower value
[45] = S. cerevisiae deletion strains, locus YJR066W, strain TOR1, stronger effect = lower value
[46] = S. cerevisiae deletion strains, locus YJR075W, strain HOC1, stronger effect = lower value
[47] = S. cerevisiae deletion strains, locus YKL048C, strain ELM1, stronger effect = lower value
[48] = S. cerevisiae deletion strains, locus YKL067W, strain YNK1, stronger effect = lower value
[49] = S. cerevisiae deletion strains, locus YKL101W, strain HSL1, stronger effect = lower value
[50] = S. cerevisiae deletion strains, locus YKL190W, strain CNB1, stronger effect = lower value
[51] = S. cerevisiae deletion strains, locus YKL193C, strain SDS22, stronger effect = lower value
[52] = S. cerevisiae deletion strains, locus YKL203C, strain TOR2, stronger effect = lower value
[53] = S. cerevisiae deletion strains, locus YLR039C, strain RIC1, stronger effect = lower value
[54] = S. cerevisiae deletion strains, locus YLR058C, strain SHM2 (second series), stronger effect = lower value
[55] = S. cerevisiae deletion strains, locus YLR085C, strain ARP6, stronger effect = lower value
[56] = S. cerevisiae deletion strains, locus YLR113W, strain HOG1, stronger effect = lower value
[57] = S. cerevisiae deletion strains, locus YLR133W, strain CKI1, stronger effect = lower value
[58] = S. cerevisiae deletion strains, locus YLR262C, strain YPT6, stronger effect = lower value
[59] = S. cerevisiae deletion strains, locus YLR403W, strain SFP1, stronger effect = lower value
[60] = S. cerevisiae deletion strains, locus YML070W, strain DAK1, stronger effect = lower value
[61] = S. cerevisiae deletion strains, locus YML094W, strain GIM5, stronger effect = lower value
[62] = S. cerevisiae deletion strains, locus YMR001C, strain CDC5, stronger effect = lower value
[63] = S. cerevisiae deletion strains, locus YMR205C, strain PFK2 (second series), stronger effect = lower value
[64] = S. cerevisiae deletion strains, locus YMR219W, strain ESC1, stronger effect = lower value
[65] = S. cerevisiae deletion strains, locus YMR263W, strain SAP30, stronger effect = lower value
[66] = S. cerevisiae deletion strains, locus YMR277W, strain FCP1, stronger effect = lower value
[67] = S. cerevisiae deletion strains, locus YNL006W, strain LST8, stronger effect = lower value
[68] = S. cerevisiae deletion strains, locus YNL020C, strain ARK1, stronger effect = lower value
[69] = S. cerevisiae deletion strains, locus YNL128W, strain TEP1, stronger effect = lower value
[70] = S. cerevisiae deletion strains, locus YNL153C, strain GIM3, stronger effect = lower value
[71] = S. cerevisiae deletion strains, locus YNL161W, strain CBK1, stronger effect = lower value
[72] = S. cerevisiae deletion strains, locus YNL183C, strain NPR1, stronger effect = lower value
[73] = S. cerevisiae deletion strains, locus YNL207W, strain RIO2, stronger effect = lower value
[74] = S. cerevisiae deletion strains, locus YNL222W, strain SSU72, stronger effect = lower value
[75] = S. cerevisiae deletion strains, locus YNL298W, strain CLA4 (second series), stronger effect = lower value
[76] = S. cerevisiae deletion strains, locus YNL307C, strain MCK1 (second series), stronger effect = lower value
[77] = S. cerevisiae deletion strains, locus YNL322C, strain KRE1, stronger effect = lower value
[78] = S. cerevisiae deletion strains, locus YNR030W, strain Alg12, stronger effect = lower value
[79] = S. cerevisiae deletion strains, locus YOL078W, strain AVO1, stronger effect = lower value
[80] = S. cerevisiae deletion strains, locus YOL136C, strain PFK27, stronger effect = lower value
[81] = S. cerevisiae deletion strains, locus YOR061W, strain CKA2, stronger effect = lower value
[82] = S. cerevisiae deletion strains, locus YOR119C, strain RIO1, stronger effect = lower value
[83] = S. cerevisiae deletion strains, locus YOR231W, strain MKK1, stronger effect = lower value
[84] = S. cerevisiae deletion strains, locus YOR329C, strain SCD5, stronger effect = lower value
[85] = S. cerevisiae deletion strains, locus YPL031C, strain PHO85, stronger effect = lower value
[86] = S. cerevisiae deletion strains, locus YPL055C, strain LGE1, stronger effect = lower value
[87] = S. cerevisiae deletion strains, locus YPL153C, strain RAD53, stronger effect = lower value
[88] = S. cerevisiae deletion strains, locus YPL204W, strain HRR25, stronger effect = lower value
[89] = S. cerevisiae deletion strains, locus YPL209C, strain IPL1, stronger effect = lower value
[90] = S. cerevisiae deletion strains, locus YPL241C, strain CIN2, stronger effect = lower value
[91] = S. cerevisiae deletion strains, locus YPL256C, strain CLN2, stronger effect = lower value
[92] = S. cerevisiae deletion strains, locus YPR025C, strain CCL1, stronger effect = lower value
[93] = S. cerevisiae deletion strains, locus YPR106W, strain ISR1, stronger effect = lower value
[94] = S. cerevisiae deletion strains, locus YPR111W, strain DBF20, stronger effect = lower value
[95] = S. cerevisiae deletion strains, locus YPR135W, strain CTF4, stronger effect = lower value
[96] = S. cerevisiae deletion strains, strain NNK1, stronger effect = lower value
[97] = S. cerevisiae deletion strains, strain TSCII, stronger effect = lower value
[98] = S. cerevisiae strains, strain wild type, stronger effect = lower value

Measured: normalized growth

O=C(O/N=C1/CCCc2[nH]c3ccccc3c21)c1ccc(Cl)cc1Cl
inactive: [2] 0.982 | [3] 0.984 | [4] 0.974 | [5] 0.975 | [6] 0.98 | [7] 0.97 | S. cerevisiae deletion strains, locus YCL061C, strain MRC1, stronger effect = lower value 0.923 | [8] 0.974 | [9] 0.972 | [10] 0.989 and 1 | [11] 0.972 | [12] 0.976 | [13] 0.968 | [14] 0.917 | [15] 0.985 | [16] 0.984 | [17] 0.943 | [18] 0.96 | [19] 0.91 | [20] 0.917 | [21] 0.917 | [22] 0.91 | [23] 0.971 | [24] 0.98 | [25] 0.973 | [26] 0.95 | [27] 0.977 | [28] 0.908 | [29] 0.897 | [30] 0.962 | [31] 0.982 | [32] 0.993 | [34] 0.988 | [35] 0.943 | [36] 0.982 | [37] 0.961 | [38] 0.976 | [39] 0.935 | [40] 0.921 | [41] 0.906 | [42] 0.964 | [43] 0.941 | [44] 0.876 | [45] 0.987 | [46] 0.895 | [47] 0.963 | [48] 0.946 | [49] 0.935 | [51] 0.969 | [52] 0.958 | [54] 0.971 | [57] 0.926 | [59] 0.931 | [60] 0.914 | [62] 0.977 | [63] 0.935 | [64] 1.01 | [66] 0.969 | [67] 0.983 | [68] 0.921 | [69] 0.972 | [70] 0.971 | [71] 0.971 | [72] 1 | [73] 0.976 | [74] 0.97 | [76] 0.937 | [77] 0.993 | [79] 0.971 | [80] 0.917 | [81] 0.935 | [82] 0.97 | [83] 0.939 | [84] 0.972 | [85] 0.9 | [87] 0.918 | [88] 0.912 | [89] 0.977 | [91] 0.882 | [92] 0.979 | [93] 0.979 | [94] 0.972 | [95] 0.681 | [96] 0.975 | [97] 0.972
active: [1] 0.906 | [33] 0.426 and 0.762 | [50] 0.807 | [53] 0.708 | [55] 0.55 | [56] 0.806 | [58] 0.776 | [61] 0.822 | [65] 0.893 | S. cerevisiae deletion strains, locus YMR307W, strain GAS1, stronger effect = lower value 0.461 | [75] 0.796 | [78] 0.754 | [86] 0.733 | [90] 0.843 | [98] 0.874

O=C(O/N=C1/CCCc2[nH]c3ccccc3c21)C1CCCCC1
inactive: [2] 0.972 | [3] 0.959 | [4] 0.964 | [5] 0.947 | [6] 0.962 | [8] 0.955 | [9] 0.962 | [10] 0.973 | [11] 0.931 | [12] 0.97 | [14] 0.881 | [15] 0.971 | [16] 0.951 | [18] 0.962 | [19] 0.905 | [21] 0.821 | [22] 0.888 | [23] 0.973 | [24] 0.966 | [25] 0.961 | [26] 0.918 | [27] 0.975 | [28] 0.856 | [29] 0.914 | [31] 0.845 | [33] 0.971 | [34] 0.963 | [35] 0.899 | [37] 0.873 | [38] 0.962 | [39] 0.942 | [40] 0.935 | [41] 0.884 | [42] 0.951 | [44] 0.902 | [45] 0.895 | [47] 0.925 | [48] 0.909 | [49] 0.878 | [51] 0.97 | [52] 0.931 | [56] 0.966 | [57] 0.9 | [59] 0.903 | [60] 0.846 | [62] 0.966 | [63] 0.895 | [66] 0.956 | [67] 0.992 | [68] 0.872 | [71] 0.963 | [72] 0.896 | [73] 0.959 | [74] 0.967 | [76] 0.911 | [79] 0.963 | [80] 0.857 | [81] 0.845 | [82] 0.948 | [83] 0.951 | [84] 0.972 | [85] 0.894 | [87] 0.887 | [88] 0.908 | [89] 0.965 | [91] 0.933 | [92] 0.961 | [93] 0.962 | [94] 0.969 | [96] 0.967 | [97] 0.967

Cn1c2c(c3ccccc31)/C(=N\OC(=O)c1ccc(Cl)cc1Cl)CCC2
inactive: [1] 1.01 | [7] 1.03 | [10] 1.02 | [13] 1.02 | [17] 1.04 | [20] 0.957 | [30] 1.03 | [32] 1.02 | [33] 1.07 | [36] 0.986 | S. cerevisiae deletion strains, locus YJL187C, strain SWE1, stronger effect = lower value 1.01 | [43] 1.02 | [46] 1.01 | [50] 1.01 | [53] 1.01 | [54] 1.02 | [55] 0.977 | [58] 1.15 | [61] 1 | [64] 1 | [65] 0.986 | [69] 1.01 | [70] 1.04 | [75] 1.01 | [77] 1.01 | [78] 1.03 | [86] 0.982 | [90] 0.98 | [95] 1.11 | [98] 1.02
